Only some compounds are listed: those with a hit (about 1.6% of all), similar ones and a draw of the others.
eIF4E-4G inh – eIF4E–eIF4G protein interaction inhibitors, primary screen, biochemical, uHTS, TR-FRET, eIF4GI fragment. Eukaryotic translation initiation factor 4E (Mus musculus) + Eukaryotic translation …. TR-FRET eIF4E-eIF4GI(517-606) binding, 2 h. inhibition, % at 21.7 µM. hit rate 0.37% among 220,000. AID 782, 2007;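 active means inhibition above about 30%, limit read from the data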;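 further: 0% = full FRET control wells and 100% = background wells lacking eIF4GI fragment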
PABP1 MLLE inh – inhibitors of PABP1 MLLE–PAM2 peptide binding, primary screen, biochemical, fluorescence polarization, FITC-PAM2, GST-MLLE. Polyadenylate-binding protein 1 (Homo sapiens), P11940. inhibition, % at 20 µM. hit rate 0.36% among 360,000; in the data active means inhibition above about 35%, passing the limit was not always enough;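 further: plate controls were DMSO wells with GST-MLLE for no effect and wells lacking GST-MLLE protein for full effect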
Target sequence (P11940 whole entry, looked up): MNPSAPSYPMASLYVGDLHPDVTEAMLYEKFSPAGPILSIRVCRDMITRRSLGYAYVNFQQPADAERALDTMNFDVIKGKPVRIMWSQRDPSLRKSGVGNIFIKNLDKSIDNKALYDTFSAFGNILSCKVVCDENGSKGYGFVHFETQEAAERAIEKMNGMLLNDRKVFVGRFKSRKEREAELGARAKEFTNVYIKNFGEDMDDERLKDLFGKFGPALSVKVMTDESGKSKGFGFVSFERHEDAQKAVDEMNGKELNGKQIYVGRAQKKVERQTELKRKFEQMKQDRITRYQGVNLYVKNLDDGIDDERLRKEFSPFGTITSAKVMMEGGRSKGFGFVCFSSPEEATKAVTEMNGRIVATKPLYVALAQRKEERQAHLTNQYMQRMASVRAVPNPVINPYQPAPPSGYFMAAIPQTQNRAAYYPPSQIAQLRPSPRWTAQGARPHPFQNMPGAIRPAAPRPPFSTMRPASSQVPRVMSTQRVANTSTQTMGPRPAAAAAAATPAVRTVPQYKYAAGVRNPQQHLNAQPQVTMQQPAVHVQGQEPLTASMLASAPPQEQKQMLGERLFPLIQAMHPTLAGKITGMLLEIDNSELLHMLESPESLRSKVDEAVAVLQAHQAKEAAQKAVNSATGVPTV
PABP polyA inh – PABP poly(A) RNA binding inhibitors, primary screen, biochemical, fluorescence polarization, uHTS; inhibition, % at 35 µM; hit rate 1% among 290,000;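 further: calls also rest on retests at 20 µM and on dose response follow-up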
eIF4H FP inh – human eIF4H binding inhibitors, primary screen, translation initiation inhibitor project, biochemical, uHTS, fluorescence polarization. inhibition, % at 35 µM. hit rate 0.94% among 290,000. eIF4H fluorescence polarization binding assay. Eukaryotic translation initiation factor 4H (Homo sapiens), Q15056;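 further: calls also rest on retests at 20 µM and on dose response follow-up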
PERK inhibitor – block of dimerizer-induced PERK translation repression, primary screen, PERK inhibitor project, CHO PERK-DD cells, SEAP luminescence, HTS; Eukaryotic translation initiation factor 2-alpha kinase 3 (Homo sapiens), Q9NZJ5; CHO PERK-DD fusion, SEAP luminescence translation reporter; inhibition, % at 5.6 µM; hit rate 0.17% among 220,000; AID 1416, 2008;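 active means inhibition above the mean inhibition of all tested compounds plus 3 SD, set separately per screening campaign, cut at about 2.9% in these data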;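 further: PERK kinase domain activated by AP20187 dimerizer at 100 nM; 0% = DMSO with dimerizer and 100% = rapamycin at 8.4 µM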
An asterisk follows results filed as active; ? = inconclusive; nt = no result given; + = active, no number; ! = a repeat was not active; [ ] = another dose, or the depositor's remark. Unless noted, how the calls were made is not given here.

SMILES | eIF4E-4G inh | PABP1 MLLE inh | PABP polyA inh | eIF4H FP inh | PERK inhibitor
CCC(C)(C)n1nnnc1C(C(C)C)N(Cc1ccco1)Cc1cc2cc3c(cc2[nH]c1=O)OCO3 (stereo unspecified) | 2.8 | 35.6 | 59.4* | 86.6 | -0.3
Cc1nnc(NC(=O)c2sc3ccccc3c2Cl)s1 | -6.0 | 1.9 | 4.9 | -6.2 | -0.2
O=C(Nc1ccc2oc(-c3ccc(Cl)c(Cl)c3)nc2c1)c1ncn[nH]1 | -34.2 | 0.0 | 8.3* | ? | 0.6
O=C(N/N=C/c1cc(Br)c(O)c(Br)c1O)c1ccc2c(c1)OCCO2 | nt | -24.8 | 3.9 | 54.0* | nt
O=C(NC1(C(F)(F)F)NC(=O)N(Cc2ccco2)C1=O)c1cccs1 (stereo unspecified) | 0.3 | 8.1 | 50.4* | 92.2* | 0.5
Cc1ccc(NC(=O)CSc2n[nH]c(-c3ccco3)n2)c(C)c1 | 2.0 | 6.0 | -7.1 | -6.3 | -0.3
O=C(c1ccco1)[C@@H]1[C@@H]2C(=O)N(c3ccc(Br)cc3)C(=O)[C@@H]2C2c3ccccc3C=CN21 (stereo partly specified) | nt | 21.4 | 15.9 | 54.7 | 0.1
CCN(CC(=O)Nc1ccc(OC)cc1)C(=O)c1ccc(NS(=O)(=O)c2ccc(C(C)=O)cc2)cc1 | nt | 9.0 | nt | nt | nt
CCC(C)Cn1c(C(C)C)nc2ccccc21 (stereo unspecified) | -2.2 | 6.3 | -5.9 | -3.7 | 0.5
CC1CCCN(CC(=O)N2c3ccccc3Sc3ccccc32)C1 (stereo unspecified) | 3.3 | -0.3 | 53.8 | 3.1* | 0.6
O=C(COc1ccc(Br)cc1)NNC(=O)c1ccc(-n2cncn2)c([N+](=O)[O-])c1 | nt | 57.6* | nt | nt | nt
O=C1NC(=O)/C(=C\c2ccc(OCc3cccc(C(=O)O)c3)c(Cl)c2)N1 | -3.5 | -9.8 | 3.2 | 16.3 | 0.4
CCc1ccc(OCC(=O)NC(=S)Nc2ccc(F)cc2)c(Br)c1 | -3.1 | 8.3 | -0.9 | -8.1 | -1.1
O=C(Nc1ccc(S(=O)(=O)Nc2nccs2)cc1)c1ccc(=O)[nH]c1 | 3.2 | -46.4 | 28.2* | 73.3 | 0.0
C/C=C(/C)C(=O)Nc1cccc(C2=NOC3(C2)C[C@@H](C(N)=O)N(C(=O)[C@H]2CCC(=O)N2)C3)c1 (stereo partly specified) | -5.7 | 0.1 | 5.6 | -3.2 | nt
[O-]/[N+](=C/c1ccc(F)cc1)c1ccc(Cl)cc1 | 4.0 | 42.0* | -0.3 | -3.9 | 1.4
CCOC(=O)C1=C(C)NC(C)=C(C(=O)OCC)C1c1cccs1 | -5.5 | 9.3 | -5.7 | -0.7 | -0.1
COc1ccc(NC(=O)Cc2cccs2)c(OC)c1 | -3.9 | -9.7 | 3.7 | 2.2 | -0.5
CNc1ccc(Cl)cc1C(N)=O | -1.9 | -13.6 | 63.2* | -5.8 | 0.1
CCOc1ccc(C(=O)NC(=S)N(Cc2ccccc2)Cc2ccccc2)cc1 | -7.0 | 24.8 | 2.1 | -3.1 | -1.5
CNC(=S)N/N=C(\C)c1cccc([N+](=O)[O-])c1 | -4.5 | 18.9 | 120.4 | + | 0.1
Cc1ccc(C(=O)COC(=O)CCC(=O)Nc2ccccc2Cl)cc1[N+](=O)[O-] | 3.4 | -0.8 | 102.4* | 4.8* | 1.8
CC(=O)Nc1ccc2sc(C)nc2c1 | 63.6* | -3.4 | -11.2 | 5.0 | 0.1
COC(=O)c1c(C(=O)OC)c(-c2ccc(F)cc2)n2c1CS(=O)C2 (stereo unspecified) | nt | -0.9 | -2.6 | -5.5 | nt
O=C1CSC(=S)N1c1cccnc1 | -0.3 | 39.8* | 6.8 | 4.3 | 0.9
SMILES | eIF4E-4G inh | PABP1 MLLE inh | PABP polyA inh | eIF4H FP inh | PERK inhibitor
Cc1c(S(=O)(=O)c2ccccn2)c(N)n(Cc2cccc(Cl)c2)c1C | 72.8* | -54.1 | 9.7 | 62.0 | 0.2
COc1ccc(Nc2nc(N)nc(CSc3nnc(N)s3)n2)cc1 | -8.1 | 1.5 | -0.6 | 4.9 | 0.7
N#Cc1c(SCC(=O)Nc2nncs2)sc2c(O)cc(=O)[nH]c12 | nt | -8.0 | 80.3* | 100.8* | nt
CCCC1OC23CCCCC2C(C#N)(C(=N)O3)C1(C#N)C#N (stereo unspecified) | -0.5 | 57.9* | ? | ? | 1.2
Cc1cc2nc3s/c(=C/c4ccc(-c5ccccc5C(=O)O)o4)c(=O)n3c2cc1C | nt | -143.0 | 42.1 | 36.3 | nt
O=C(c1ccc(C(F)(F)F)cc1)N1CCN(S(=O)(=O)c2ccc3c(c2)OCCCO3)CC1 | nt | -5.0 | 5.7 | 14.1 | nt
Oc1c(Br)cc(Br)cc1C=Nc1ccc2[nH]ncc2c1 | 3.5 | -75.8 | 19.8 | 36.8 | 0.9
CCC(=O)Oc1ccc2c(c1)O/C(=C\c1ccco1)C2=O | -1.5 | 56.5 | ? | ? | 0.6
O=C(NC(=S)Nc1ccc(NC(=O)c2cccs2)cc1)c1ccco1 | -10.4 | 21.2 | -11.6 | 0.6 | -0.7
Cc1cc(C)nc(SCC(=O)c2cc3ccccc3oc2=O)n1 | 14.2 | 29.1 | 5.0 | -2.1 | 1.3
CCOC(=O)c1sc2nc(C)c([N+](=O)[O-])c(COC)c2c1N | -5.6 | 0.8 | -6.0 | 4.8 | 1.1
CN(C)S(=O)(=O)c1ccc(N2CCCC2)c(C(=O)Nc2nc3ccc(F)cc3s2)c1 | -3.0 | 4.1 | 61.7* | + | -0.3
O=C(O)c1cc(-c2ccco2)nc2ccc(Br)cc12 | 4.7 | 23.9 | 92.8*! | 87.0* | 1.2
Cn1nc([N+](=O)[O-])c(C(C#N)c2nc3ccccc3n2C)c(Cl)c1=O (stereo unspecified) | -0.3 | 65.0* | -0.1 | ? | 0.5
O=C(Nc1ccc(S(=O)(=O)Nc2nccs2)cc1)c1ccncc1 | nt | 8.2 | nt | nt | nt
Cc1ccc(OCC(=O)NNC(=O)c2ccc(-n3cncn3)c([N+](=O)[O-])c2)cc1 | nt | -2.8 | nt | nt | nt
Cc1ccc(N2C(=O)CC(SCC(=O)Nc3ccc(S(N)(=O)=O)cc3)C2=O)cc1 (stereo unspecified) | -3.0 | 42.4* | -15.8 | 1.4 | -0.8
COc1c2c(c3c(c1OC)c(=O)c1ccccc1n3C)OCO2 | nt | 55.1* | nt | nt | nt
CC1CN(CCOCCSc2ccccc2)CC(C)O1 (stereo unspecified) | -2.9 | -6.5 | 5.0 | 0.6 | 1.3
C=C1c2cc(OC)ccc2NC(=O)N1CC | -1.2 | 5.8 | 2.5 | -1.9 | 0.1
CCCc1nnc(NC(=O)c2c(O)c3cccc4c3n(c2=O)CCC4)s1 | nt | nt | + | 95.9* | nt
O=C(O)CCc1ccc(-c2cccs2)o1 | -4.1 | 30.9 | 35.9* | 69.5* | 0.9
c1cncc(-c2nn3c(Cn4nnc5ccccc54)nnc3s2)c1 | 0.6 | 32.9 | 3.3 | -2.2 | -0.8
O=C(O)CN1C(=O)/C(=C\c2cc(Br)ccc2OCc2ccccc2Cl)SC1=S | nt | 24.8 | 24.2* | 59.5* | nt
COc1ccc(C(CC(=O)N2CCOCC2)c2c(OC)cc(OC)c3c(-c4ccccc4)cc(=O)oc23)cc1 (stereo unspecified) | 27.3 | 1.6 | 51.6* | 93.0* | nt
COc1cccc(OCCOCCNCCO)c1 | -5.1 | nt | -3.3 | -2.0 | 0.3
O=C1/C(=C/c2cccnc2)SC(=S)N1c1ccc(O)cc1 | 0.9 | 27.7 | 13.0 | -8.6 | 0.8
CC(NCCc1ccc(O)cc1)C(O)c1ccc(O)cc1 (stereo unspecified) | -1.3 | 12.7 | -14.4 | 0.6 | 1.8
CC(=O)Nc1cc(N2C(=O)CCC2=O)ccc1Cl | -4.1 | -1.2 | 9.7 | -4.3 | -0.3
CCc1ccccc1OCC(=O)N(CC)CC(=O)NCc1ccc(F)cc1 | 5.0 | -1.6 | 119.5* | + | 0.8
